Assay outcomes: PubChem BioAssay, National Center for Advancing Translational Sciences (NCATS)
Menin-MLL TR inh: displaces Texas Red mutant MLL peptide from human menin. Menin + Texas Red MLL mutant peptide, fluorescence polarization. Potency, µM (series often up to 61.6 µM), without a hit: at the top dose FP activity change, negative = inhibition, actives largely listed as inhibitors. hit rate 0.23% among 270,000; active = well fitted inhibition curve with a large enough effect in the polarisation, with a control signal flat, not every such curve was filed as active; inconclusive = small, poorly fitted or top-dose-only effect, or effect the other way, or a change in a side signal; inactive = no such curve, though single readings can be large or run the other way; the % refers to the polarisation; also: potency is read from the fitted curve at half-maximal effect; % of control where 0% means no effect
Target sequence (O00255 whole entry, looked up): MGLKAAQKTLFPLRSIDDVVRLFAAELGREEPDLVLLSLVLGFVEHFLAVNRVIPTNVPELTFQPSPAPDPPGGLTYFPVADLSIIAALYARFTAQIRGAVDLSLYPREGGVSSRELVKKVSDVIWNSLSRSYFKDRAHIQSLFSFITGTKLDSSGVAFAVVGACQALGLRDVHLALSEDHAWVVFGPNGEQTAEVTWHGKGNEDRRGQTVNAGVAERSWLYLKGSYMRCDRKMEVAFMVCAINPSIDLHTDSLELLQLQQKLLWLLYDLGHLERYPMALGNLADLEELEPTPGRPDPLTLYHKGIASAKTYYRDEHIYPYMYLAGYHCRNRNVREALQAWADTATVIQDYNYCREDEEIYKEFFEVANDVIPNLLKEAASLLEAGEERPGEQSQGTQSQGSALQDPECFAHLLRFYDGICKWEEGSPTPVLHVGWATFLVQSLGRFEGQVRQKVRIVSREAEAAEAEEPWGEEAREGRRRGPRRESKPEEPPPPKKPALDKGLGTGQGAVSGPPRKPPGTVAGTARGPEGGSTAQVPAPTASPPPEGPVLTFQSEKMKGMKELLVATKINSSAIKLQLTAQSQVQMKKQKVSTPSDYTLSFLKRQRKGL
MLL CXXC-DNA inh: inhibitors of human MLL CXXC domain-DNA interaction | Q03164 | MLL-CXXC / FITC-HOXA9 DNA fluorescence polarization | Potency, µM (titrated, usually from 115 µM), without a hit: at the highest dose activity change, negative = inhibition, usual class: inhibitors | hit rate 0.037% among 290,000 | AID 2662; active = well fitted inhibition curve with a large enough effect in the polarisation, with a control signal flat, not every such curve was filed as active; inconclusive = small, poorly fitted or top-dose-only effect, or effect the other way, or a change in a side signal; inactive = no such curve, though single readings can be large or run the other way; the % refers to the polarisation; also: potency is read from the fitted curve at half-maximal effect
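Fluorescence polarization: 7 uM MLL-CXXC (stock) preincubated 5 min with compounds, then 50 nM fluorescein-HOX-A9 DNA (stock) added; 30 min ambient. Buffer 50 mM Tris-HCl pH 7.5, 50 mM NaCl, 1 mM DTT, 0.05% BSA.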
ClpP mod: qHTS Assay for Activators of ClpP. hit rate 1.9% among 340,000. purified B. subtilis ClpP, FRET peptide cleavage, 20 min. ATP-dependent Clp protease proteolytic subunit (Bacillus subtilis (strain 168)), P80244. AID 651965, 2013. Potency, µM (series often up to 57.5 µM), for the others: at the highest dose activity change, negative = active; active = well fitted falling curve with a large enough effect; inconclusive = small, poorly fitted or top-dose-only effect; inactive = no such curve, though single readings can be large or run the other way; also: potency is read from the fitted curve at half-maximal effect; the source files actives as falling curves though it sought activators and does not explain the sign; nearly all actives have a fitted effect of over 65% in size
Target sequence (P80244 whole entry, looked up): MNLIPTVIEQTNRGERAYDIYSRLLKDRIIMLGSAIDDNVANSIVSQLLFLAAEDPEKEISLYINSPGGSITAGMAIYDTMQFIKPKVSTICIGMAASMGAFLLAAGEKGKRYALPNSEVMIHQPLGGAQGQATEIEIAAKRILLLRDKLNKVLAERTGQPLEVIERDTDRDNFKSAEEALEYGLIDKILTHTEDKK
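Purified B. subtilis ClpP, 10 microg/mL final in Tris/HCl pH8 with KCl, BSA, glycerol and Tween-20, cleaved an Abz/nitrotyrosine-quenched decapeptide. Fluorescence (ex 320, em 430) was read at 0 and 20 min at room temperature. Delta was normalized to 5.8 microM ADEP and DMSO/no-enzyme controls.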
PINK1 modulator: modulators of PINK1 expression. PINK1 immunofluorescence, high-content cytometry, 24 h. Potency, µM (series often up to 76.6 µM), for inactives: top-dose activation (PINK1 increase), actives largely listed as activators. hit rate 0.2% among 410,000. AID 624263; active = well fitted activation curve with a large enough effect; inconclusive = small, poorly fitted or top-dose-only effect; cell line not stated here; also: potency is read from the fitted curve at half-maximal effect; % of control where 0% means no effect; nearly all actives have a fitted effect of over 65% in size
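PINK1 protein level read as immunofluorescence by microplate cytometer in a fixed, stained stable cell line after 24 h exposure to five compound concentrations, with CCCP as control.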
Menin-MLL FL inh: menin-MLL binding inhibition, fluorescein peptide; Fluorescence polarization, fluorescein-MLL peptide displacement from menin; FP activity change, % at 61.4 µM; 290,000 tested, under 10 active; AID 1766; active = well fitted curve in the direction sought with a large enough effect in the polarisation, not every such curve was filed as active; inconclusive = small, poorly fitted or top-dose-only effect, or effect the other way, or a change in a side signal; inactive = no such curve, though single readings can be large or run the other way; the % refers to the polarisation; also: % of control where 0% means no effect
Epigenetic reg: epigenetic control regulation, reporter derepression; hit rate 0.2% among 280,000; murine LDR cells, GFP reporter derepression, 30 h; Potency, µM (series often up to 53.9 µM), for inactives: top-dose GFP activation, usual class: activators; active = well fitted activation curve with a large enough effect; inconclusive = small, poorly fitted or top-dose-only effect; also: potency is read from the fitted curve at half-maximal effect; % of control where 0% means no effect; nearly all actives have a fitted effect of over 60% in size
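In this reporter-derepression format, murine cells bearing a silenced integrated CMV-GFP locus incubate with test compound (30 h, 37 C), then are washed and imaged; fluorescent objects of 20–120 um count as induced cells.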
An asterisk follows results filed as active; ? = inconclusive; · = no result given; [ ] = remark or other dose. Most compounds without a hit are left out; they make up all but 1.9% or so of the library.

SMILES | Menin-MLL TR inh | MLL CXXC-DNA inh | ClpP mod | PINK1 modulator | Menin-MLL FL inh | Epigenetic reg
CCOCCCNC(=O)/C(C#N)=C/c1ccc([N+](=O)[O-])o1 | 16% | -3% | · | 0% | -1 | 4µM*
O=C(Cn1c(-c2cccs2)cc2ccccc21)NCCCN1CCN(c2cccc(Cl)c2)CC1 | · | · | 25µM* | 0% | · | -1%
Cc1nn(C)c2c1c(-c1ccccc1)cc(=O)n2Cc1ccccc1F | · | · | 28µM* | 4% | · | -2%
CC(=O)c1c(C)[nH]c2ccc(OCC(O)CNCCc3ccccc3)cc12 (stereo unspecified) | · | · | -3% | 0% | · | ·
Cc1ccc(CN=Cc2[nH]c3ccc(Br)c(Cl)c3c2O)cc1 | -2% | 7% | -1% | 11µM* | ? | 0%
c1ccc(-c2cn3c(n2)-c2ccccc2C3)cc1 | 10% | 14% | 14µM* | -1% | 5 | 2%
COC(=O)[C@@H]1CCCN1C(=O)c1c(OC)cc(=O)n2c1CCN(Cc1ccc(C)o1)CC2 | · | · | · | 0% | · | ·
COc1ccc(-c2coc3c(C(=O)Nc4ccc(OC)nc4)cccc23)c(C)c1 | · | · | -27% | 2% | · | ·
Cc1nn(-c2ccccc2)c(C)c1/C=N/NC(=O)c1cccs1 | -20% | -5% | 25µM* | 4% | 4 | 0%
CC(c1ncncc1F)[C@](O)(Cn1cncn1)c1ccc(F)cc1F (stereo partly specified) | -9% | 4% | · | · | 4 | ·
COc1cc(NC(=O)c2oc3c(c2C)-c2nn(Cc4cccc(Cl)c4)cc2CC3)cc(OC)c1 | · | · | 20µM* | 3% | · | 1%
Cc1cccc(C(=O)OCC(=O)NC(=O)c2ccccc2)c1O | · | · | 13µM* | -1% | · | ·
CCCNC(=O)C1(C)CCN(C(=O)c2cc(F)cc(F)c2)C1 (stereo unspecified) | · | · | 2% | 3% | · | ·
CCN(C(=O)CSc1nc2ccccc2nc1Cc1ccc(F)cc1)c1cccc(C)c1 | · | · | 2% | 0% | · | -3%
COc1ccccc1-c1c(C#N)c(N)nc2c1CCc1ccccc1-2 | ? | -2% | 1.8µM* | 12% | 2 | 0%
O=c1ccc(/C=C/c2ccccc2)nn1Cc1ccccc1 | 8% | 25% | 28µM* | 5% | 1 | -3%
Cc1ccc(CCNC(=O)Cn2c(-c3cccs3)cc3ccccc32)cc1 | · | · | -11% | 11% | · | 0%
O=c1oc2cc(OCc3c(F)c(F)c(F)c(F)c3F)ccc2cc1-c1ccccn1 | -2% | 0% | 16µM* | 11% | 4 | 0%
CCCC1OC23CCCCC2C(C#N)(C(=N)O3)C1(C#N)C#N (stereo unspecified) | -7% | -24% | ? | 0% | -26 | -1%
CC(C)N(C(=S)Nc1cccc(C(F)(F)F)c1)C(C)c1ccccn1 (stereo unspecified) | 29% | 0% | 1% | 32µM* | -1 | 0%
COCc1c(C(=O)N2CCN(C3CCCCC3)CC2)cnn1-c1ncc(C)c(-c2cccs2)n1 | · | · | · | 0% | · | ·
CC1Cn2c(C(=O)NCc3ccccc3Cl)cc3cccc(c32)S1 (stereo unspecified) | · | · | 28µM* | 6% | · | -3%
COc1ccc2cc(CNCc3ccccc3Cl)c(N3CCCC(CO)C3)nc2c1 (stereo unspecified) | · | · | · | 0% | · | ·
Oc1c(C(Nc2ccccn2)c2ccccn2)ccc2cccnc12 (stereo unspecified) | -7% | 13% | 1% | 0% | 2 | 3.5µM*
COc1ccc(CCNC(=O)c2cc3sccc3n2Cc2ccc(Cl)cc2)cc1OC | · | · | -25% | 0% | · | ?
SMILES | Menin-MLL TR inh | MLL CXXC-DNA inh | ClpP mod | PINK1 modulator | Menin-MLL FL inh | Epigenetic reg
CC(O)(COc1ccccc1)c1ccc2c(c1)CN(Cc1cccn1-c1ccccn1)CCO2 (stereo unspecified) | · | · | · | 0% | · | ·
CCNc1ncc2nc(-c3ccc(Cl)cc3)c(=O)n(-c3ccccc3)c2n1 | -8% | · | · | 13µM* | ? | ·
COc1ccc(CNC(=O)c2cn(Cc3ccc(OC(C)=O)cc3)c(=O)s2)cc1 | · | · | 0% | 0% | · | ·
CCC1CN(CCNC(=O)c2ccc3c(c2)OCCO3)Cc2cc(OC)ccc2O1 (stereo unspecified) | · | · | · | 1% | · | ·
Fc1ccc2[nH]c(-c3cccs3)cc2c1 | · | · | 11µM* | -1% | · | -3%
COc1ccc(CCC(=O)N2c3ccccc3N=C(c3ccc4c(c3)OCO4)C2C(=O)NCc2ccccc2)cc1 (stereo unspecified) | · | · | 32µM* | · | · | ·
COC(=O)C1=NN[C@H](C(=O)OC(C)(C)C)[C@H]1c1ccccc1 | -1% | 0% | 16µM* | 1% | 0 | 1%
Cc1cccc(-n2ccnc2SCC(=O)O)c1C | 5% | -1% | 10µM* | 1% | -1 | 0%
O=[N+]([O-])c1ccc(Oc2ccc(S(=O)(=O)Nc3ccccc3)cc2)cc1 | ? | -4% | 1% | 25% | 3 | 0%
CC[C@]1(O)C[C@H]2CN(CCc3c([nH]c4ccccc34)[C@@](C(=O)OC)(c3cc4c(cc3OC)N(C=O)[C@H]3[C@@](O)(C(=O)OC)[C@H](OC(C)=O)[C@]5(CC)C=CCN6CC[C@]43[C@@H]65)C2)C1 | -5% | 11% | -1% | 7% | -1 | ·
CC(C)c1ccc(NC(=O)C2CCCN(S(=O)(=O)c3ccc4[nH]c(=O)ccc4c3)C2)cc1 (stereo unspecified) | · | · | -2% | 0% | · | 0%
O=C1C2C=CC=CC2=NC(=S)N1CCN1CCC(=C(c2ccc(F)cc2)c2ccc(F)cc2)CC1 (stereo unspecified) | ? | 15% | · | · | -2 | 0%
OCCN1CCN(Cc2ccc3c(c2)CN(Cc2ccc4ccccc4c2)CCO3)CC1 | · | · | · | -1% | · | ·
CCc1cc2c(-c3ccccc3)cc(=O)oc2cc1OC(C)C(=O)O (stereo unspecified) | 1% | -21% | -28% | -1% | -1 | ·
O=C(OCCN1C(=O)c2cccc3c(N4CCOCC4)ccc(c23)C1=O)c1ccc(Cl)cc1 | 0% | ? | 4% | 1% | ? | ?
Cc1ccc2oc(-c3cccc(NC(=O)C4CCCO4)c3)nc2c1 (stereo unspecified) | -6% | 4% | 28µM* | 0%[38.3 µM] | 2 | 1%
CCc1ccc(CNC(=O)c2ccc(NC(=O)N3CCSc4ncccc43)cc2)cc1 | · | · | 32µM* | -2% | · | 1%
Cc1ccccc1OCC(=O)N1CCC2(CC1)CC(=O)c1ccccc1O2 | · | · | 28µM* | 2% | · | ·
Cc1cccc(-c2cccc(C(=O)N3CCc4c(cnc(C)c4CNC(=O)c4cncs4)C3)c2)c1 | · | · | · | 10% | · | ·
CCN(CC)c1ccc(/C=C/c2ccnc3ccccc23)cc1 | · | · | 4% | 10% | · | ·
N#Cc1ccc(-c2ccc(OCC(=O)NCCc3ccccc3)cc2)cc1 | -21% | 19% | 32µM* | -2% | 1 | 1%
CCOc1ccc(C(=O)N/N=C/c2ccc(-c3ccc(S(=O)(=O)Nc4ncccn4)cc3)o2)cc1 | · | -1% | 28µM* | -1%[38.3 µM] | 8 | -1%
COc1ccc2[nH]c(=O)c(CN(CCO)C(=O)c3ccccc3F)cc2c1 | 11% | -2% | 20µM* | -1% | 3 | 8%
